Measured values taken from PubChem BioAssay AID1063 (University of Pittsburgh Molecular Library Screening Center, 2008).
About 18,000 (9%) of roughly 200,000 compounds were called active. The sample holds actives, similar compounds and a random draw of the others, so the mix is not that of the screen. No stated cut-off is given here; in the data, active means inhibition above about 50%; inactive means the rest.

Assay: antileishmanial activity against promastigotes – primary screen (AID 1063);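 further: promastigotes grown with compound for 44 hours at 28 °C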
Conditions: Leishmania major promastigotes, resazurin fluorescence viability; at 10 µM; hits give high values

SMILES | inhibition
CC1CCC(NC(=O)C2c3ccccc3C(=O)N2Cc2ccc3c(c2)OCO3)CC1 (centres undefined) | 14.7% (inactive)
Cn1ncc(N2CCN(S(=O)(=O)c3ccc(Br)cc3)CC2)c(Cl)c1=O | 39.2% (inactive)
Cn1c(=O)c2c(nc(N3CCCCCC3)n2CC(O)COc2ccc(Cl)cc2)n(C)c1=O (centres undefined) | 56.5% (active)
CN(C)/C=C(/C(=O)c1ccc(F)cc1)S(=O)(=O)c1ccc(F)cc1 | -1.08% (inactive)
COC(=O)Cn1c2ccc(C)cc2c2nc(C)sc21 | -6.29% (inactive)
O=C(CSc1nc2ccccc2o1)N1CCN(c2ccc(Cl)cc2)CC1 | 0.01% (inactive)
O=C(COC(=O)c1cc(S(=O)(=O)N2CCCCC2)ccc1Cl)NCc1ccco1 | 7.75% (inactive)
Cn1c2ccccc2c2c(C(=O)N3CCN(c4ccc(F)cc4)CC3)cn(C3CCCC3)c(=O)c21 | 99.4% (active)
CC(CC(=O)N1CCN(c2ccccc2)CC1)c1ccccc1 (centres undefined) | -5.82% (inactive)
Cc1[nH]c2ccccc2c1-c1ccc(Cl)nn1 | -2.46% (inactive)
Cc1c(-c2ccccc2)n[nH]c1C(=O)N=Nc1c(O)[nH]c2ccccc12 | 4.35% (inactive)
Cc1cccc(S(=O)(=O)CC(=O)Nc2nc(-c3ccccc3)cs2)c1 | 98.6% (active)
CCn1cc(C(=O)NCC2CCCO2)c(=O)c2cc(S(=O)(=O)N3CCCCC3)ccc21 (centres undefined) | 10.9% (inactive)
COCc1c(C(=O)OCc2c(C)noc2C)oc2ccccc12 | -3.77% (inactive)
S=c1[nH]nc(-c2ccccc2)n1/N=C/c1c[nH]c2ccccc12 | 54.7% (active)
NS(=O)(=O)c1cccc(NC(=O)CN2CCCc3ccccc32)c1 | -1.56% (inactive)
O=C(NCCN1CCOCC1)c1cc(Sc2cccc(Cl)c2)nc2ccccc12 | 1.33% (inactive)
Cc1ccc(C(=O)OC2CCCN(C)C2)cc1 (centres undefined) | -6.05% (inactive)
CCOC(=O)C1=C(CC)Nc2ccccc2N=C1NC(=O)c1cccc(S(=O)(=O)N2CCCC2)c1 | 72% (active)
COc1cc2[nH]c(=O)n(CCC(=O)NC3CCN(Cc4ccccc4)CC3)c(=O)c2cc1OC | -1.95% (inactive)
CC(=O)Nc1ccc(-c2csc(NC(=O)Nc3ccccc3)n2)cc1 | 58.2% (active)
COc1ccc(CC(=O)N/N=C(\C)c2ccccn2)cc1 | 75.9% (active)
O=C(Nc1cccc2ccccc12)N1CCN(Cc2ccc3c(c2)OCO3)CC1 | 24.5% (inactive)
CN1C=CC=C/C1=C1\SC(=S)N(Cc2ccccc2)C1=O | -0.34% (inactive)

SMILES | inhibition
Cc1ccc(S(=O)(=O)N(NC2=NS(=O)(=O)c3ccccc32)C(=O)c2ccccc2)cc1 | 53% (active)
C/C(Cc1ccccc1)=N\NC(=O)CNC(=O)c1cccc(Br)c1 | 51.4% (active)
N/C(=N\OC(=O)COc1ccc([N+](=O)[O-])cc1)c1ccc(Br)cc1 | -2.89% (inactive)
COc1ccc(C2CC(c3cccs3)=NN2c2ccc(F)cc2)cc1OC (centres undefined) | 15.6% (inactive)
CCCCCCn1c(CN2CCCCC2)nc2c1c(=O)n(C)c(=O)n2C | 6.89% (inactive)
COc1ccc(C)cc1NC(=S)Nc1ccccc1SC | 5.88% (inactive)
N#CC1=C(N)Oc2[nH]c(=S)[nH]c(=O)c2C12C(=O)Nc1ccccc12 (centres undefined) | -9.87% (inactive)
Cn1cccc1-c1nc2ccccc2n1C | 6.87% (inactive)
CC(=O)Nc1ccccc1OC(C)C(=O)N1CCC(C)CC1 (centres undefined) | -5.19% (inactive)
O=C(NNC(=S)NCCCN1CCOCC1)c1ccncc1 | -2.18% (inactive)
Cc1nc2ccccc2cc1C(=O)N/N=C/c1ccc([N+](=O)[O-])cc1 | -3.55% (inactive)
C=C(C)COc1ccc(-c2n[nH]c(C)c2-c2ccccc2OC)c(O)c1 | -7.88% (inactive)
Cc1cc2c(cc1C)[n+](C)cn2CC(O)COCC1CC=CCC1 (centres undefined) | -1.67% (inactive)
COc1cccc(OC)c1C(=O)NC(=S)Nc1ccc(N2CCOCC2)c(Cl)c1 | 21.4% (inactive)
Cc1ccc(C(=O)NC(=S)Nc2ccc(N3CCOCC3)cc2)cc1 | -0.73% (inactive)
CN1CCNC(=O)C1CC(=O)N1CC=C(c2ccc(F)cc2)CC1 (centres undefined) | -0.97% (inactive)
CC(C)Cn1c(N2CCN(C(=O)/C=C/c3ccccc3)CC2)nc2ccccc21 | 5.8% (inactive)
Cc1ccsc1/C=N/n1c(=S)[nH]nc(C)c1=O | 99% (active)
COc1ccc(N2CCN(C(=O)CCSCc3ccccc3F)CC2)cc1 | 3.84% (inactive)
COc1ccc(/C=C(/NC(=O)c2ccc(C)cc2)c2nc3ccccc3[nH]2)cc1OC | 16.1% (inactive)
C=C(C)c1cccc(C(C)(C)NC(=O)NCCN(CC)CC)c1 | 4.54% (inactive)
CSc1ncccc1C(=O)N1CCCC(CCC(=O)NCc2ccccc2F)C1 (centres undefined) | -5.49% (inactive)
COc1ccc(NC(=O)COC(=O)c2ccncc2)c(OC)c1 | -3.38% (inactive)
O=c1cnnc(Nc2ccccc2F)[nH]1 | -2.35% (inactive)

SMILES | inhibition
CC(=O)Nc1ccc(S(=O)(=O)N2CCN(CCCOc3cc(C)ccc3C)CC2)cc1 | 72.8% (active)
CN(C(=O)COc1ccccc1)c1nnc(-c2ccncc2)s1 | -4.81% (inactive)
Cc1nc(N2CCCCC2)sc1C=O | 6.31% (inactive)
Cc1cc(C)cc(N(C(C)C(=O)Nc2c(C)n(C)n(-c3ccccc3)c2=O)S(C)(=O)=O)c1 (centres undefined) | -3.81% (inactive)
Clc1ncn(CCOc2ccccc2)c1Cl | -6.41% (inactive)
CC1CCN(c2ccc([N+](=O)[O-])cc2C(N)=O)CC1 | -3.26% (inactive)
CCc1c(SCCC(=O)O)nc2ccccc2c1C | -1.78% (inactive)
CC(=O)Oc1ccc(C(=O)Nc2nccs2)cc1 | -7.34% (inactive)
Cc1c(-c2cccc(Cl)c2)nc2ccccc2c1C(=O)OCC(=O)N(C)C1CCS(=O)(=O)C1 (centres undefined) | 30.9% (inactive)
CC(C)c1nccn1S(=O)(=O)c1cc([N+](=O)[O-])ccc1Cl | 25.1% (inactive)
COc1ccccc1-n1cnc2cc(NS(=O)(=O)c3ccccc3)ccc21 | 98.3% (active)
COc1ccc(COC(=O)c2n[nH]c3ccccc23)cc1F | 97.5% (active)
CCN(c1ccc2c(c1)OCO2)S(=O)(=O)c1cc(Br)cc2c1N(C(=O)C1CC1)CC2 | 57% (active)
Cc1nc(N2CCN(c3ccccn3)CC2)c2c(C)c(C(=O)Nc3ccc(F)cc3)sc2n1 | 43.6% (inactive)
Cc1[nH]c(=O)c(C(=O)/C=C/c2ccccc2)c2c1CCCC2 | 98.8% (active)
COC(=O)C1=C(C)N(c2ccc(Br)cc2)C(=O)/C1=C\c1ccco1 | 24.7% (inactive)
COc1cc(NC(=O)c2cc([N+](=O)[O-])ccc2Br)ccc1NC(=O)c1ccco1 | 99% (active)
O=c1nc(N/N=C/c2ccco2)cn[nH]1 | -3.61% (inactive)
COc1ccc(N(CC(=O)Nc2ccc(C)cc2C)S(=O)(=O)c2ccccc2[N+](=O)[O-])c(OC)c1 | 9.22% (inactive)
COc1cccc2c(=O)n(CC(=O)N3CCCCCC3)ccc12 | -6.35% (inactive)
Cn1cc(/C=C/C(=O)N2CCCC(C(=O)c3ccc(C(F)(F)F)cc3)C2)cn1 (centres undefined) | -7.13% (inactive)
S=C(Nc1ccc(Br)cc1Cl)N1CCC2(CC1)OCCO2 | -4.82% (inactive)
CC1(C)OC(=O)C(=CSc2ccc(C(C)(C)C)cc2)C(=O)O1 | -9.81% (inactive)
O=C(CN1CCC(O)(c2ccccc2)CC1)Nc1ccc2c(c1)OCCO2 | 3.55% (inactive)

SMILES | inhibition
CC1=C(C)CC(C(=O)NC(C)CCc2ccccc2)C(C(=O)O)C1 (centres undefined) | 17.2% (inactive)
COc1ccc(/C=C(\C#N)C(=O)ONC2=NCCCCC2)cc1 | -4.23% (inactive)
O=C(COC(=O)c1n[nH]c2ccccc12)NCc1ccccc1 | 3.11% (inactive)
O=C(CCl)N(Cc1cccc([N+](=O)[O-])c1)c1cccc(Cl)c1 | 101% (active)
CC(C)C(NC(=O)c1ccc(Cl)cc1)C(=O)O (centres undefined) | 27.4% (inactive)
C/C=C/c1ccc(OCCOc2ccc(C=O)cc2OC)c(OC)c1 | -4.56% (inactive)
CCNC(=S)Nc1cccc(Cl)c1C | -6.44% (inactive)
O=C(Cc1c[nH]c2ccccc12)OCCOC(=O)Cc1c[nH]c2ccccc12 | 94.7% (active)
Cc1cccc(NC(=O)c2sc(-c3ccccc3)nc2-c2ccc([N+](=O)[O-])cc2)c1 | 99.5% (active)
CC(=O)Nc1cccc(C(=O)Nc2nc(C)cs2)c1 | 11.8% (inactive)
CCN(CC(=O)NCc1cccs1)S(=O)(=O)c1ccc(NC(C)=O)cc1 | -3.41% (inactive)
CCC(CC)NC(=O)CSc1nnc(-c2c[nH]c3ccccc23)o1 | 6.71% (inactive)
O=C(Nc1nc2ccc(S(=O)(=O)N3CCCC3)cc2s1)C1CCCO1 (centres undefined) | 2.48% (inactive)
O=C(C1CCN(S(=O)(=O)Cc2ccccc2)CC1)N1CCCc2ccccc21 | 24.6% (inactive)
Cn1c(SCC(=O)Nc2ccc(Br)cc2F)nnc1-c1ccco1 | -5.27% (inactive)
CC(NCc1nc2ccccc2n1C)C12CC3CC(CC(C3)C1)C2 (centres undefined) | 12.4% (inactive)
CC(O)c1nc2ccccc2n1Cc1ccc([N+](=O)[O-])cc1 (centres undefined) | -2.56% (inactive)
NS(=O)(=O)c1ccc(NC(=O)COC(=O)C2(c3ccc(F)cc3)CCCC2)cc1 | 70.2% (active)
C=CCN(c1ccc(C(N)=O)cc1)S(C)(=O)=O | -6.04% (inactive)
c1ccc(Cc2cc[n+](Cc3ccccc3)cc2)cc1 | 52% (active)
CCNC(=O)CC1C(=O)N(c2ccc(F)cc2)C(=O)N1CCc1sccc1C (centres undefined) | -7.58% (inactive)
CCC(c1nnnn1C1CCCC1)N1CCN(C(=O)c2ccco2)CC1 (centres undefined) | -6.05% (inactive)
